# The source made the active and inactive calls. The calls were made as follows: active = hit-call score of the fitted dose curve at least 0.9, where 1 is the maximum; inactive = score below 0.9.
# Key:
# [1] = target: Transcription factor E2F1 (Homo sapiens) (UniProt Q01094); experiment: ATG_E2F_CIS: Attagene CIS-FACTORIAL HepG2 Assay for human E2F Transcription Factor 1 (AID 2282935); details: HepG2 Attagene cis-reporter, E2F reporter RNA transcripts; actives raise or lower the signal
# Outline: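 Measures reporter transcript levels via RT-PCR with capillary electrophoresis detection in HepG2 cells harboring cis-regulated reporter units; 24 h post-dose; bidirectional curve fitting with DMSO as baseline.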
# [2] = ATG_E_Box_CIS: Attagene CIS-FACTORIAL HepG2 Assay for human Enhancer Box (E-box) (AID 2282936); details: HepG2 E-box cis-reporter transcription, actives raise or lower the signal
# Outline: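 First, HepG2 cells receive multiple cis-regulated reporter constructs by transient transfection. Next, chemicals are applied for 24 h. Finally, reporter mRNA is quantified via RT-PCR and capillary electrophoresis, with DMSO as baseline.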
# [3] = ATG_M_61_CIS: Attagene CIS-FACTORIAL HepG2 Assay for M61 Transcription Factor (Internal Marker) (AID 2282937); details: HepG2 Attagene CIS-FACTORIAL M61 internal marker reporter; actives raise or lower the signal
# Outline: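 Human liver HepG2, transient MRTU transfection (cis promoter elements), 24 h compound. Total RNA → oligo(dT) RT → PCR → FAM label → HpaI → CE. Internal background marker; bidirectional fitting, DMSO = baseline.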
# [4] = ATG_EGR_CIS: Attagene CIS-FACTORIAL HepG2 Assay for human Early Growth Response 1 (EGR1) (AID 2282938); details: HepG2 Attagene CIS-FACTORIAL EGR reporter mRNA; actives raise or lower the signal
# Outline: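 Transient transfection of human HepG2 with multiple cis-regulated reporter units, chemical exposure 24 h, total RNA isolated. Reverse transcription, PCR, fluorescent labelling and capillary electrophoresis quantify reporter transcripts; activity fitted bidirectionally against DMSO.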
# [5] = ATG_M_19_CIS: Attagene CIS-FACTORIAL HepG2 Assay for M19 Transcription Factor (Internal Marker) (AID 2282939); details: HepG2 Attagene CIS-FACTORIAL M19 internal marker reporter; actives raise or lower the signal
# Outline: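 Internal marker readout, fitted in both directions against DMSO, from HepG2 cells carrying transfected cis-element reporter constructs; RT-PCR and capillary electrophoresis of reporter mRNA after 24 h exposure.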
# [6] = ATG_ERE_CIS: Attagene CIS-FACTORIAL HepG2 Assay for Estrogen Response Element (ERE) (AID 2282940); details: HepG2 ERE cis-reporter, Attagene RNA transcript; actives raise or lower the signal
# Outline: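 After 24 h compound treatment, RNA from transfected HepG2 cells was reverse-transcribed, reporter cDNA PCR-amplified, FAM-labelled, HpaI-cut and resolved by capillary electrophoresis. ERE-driven cis reporter transcripts reflect endogenous factors; gain or loss scored against DMSO.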
# [7] = ATG_Ets_CIS: Attagene CIS-FACTORIAL HepG2 Assay for human Erythroblast Transformation Specific (ETS) (AID 2282941); details: HepG2 ETS cis-reporter transcription, actives raise or lower the signal
# Outline: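 HepG2 cells transiently transfected with cis-promoter reporter transcription units were dosed for 24 h; reporter mRNA was measured by RT-PCR, 6-FAM primer extension, HpaI digestion and capillary electrophoresis, with bidirectional fitting against DMSO baseline.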
# [8] = target: Hepatocyte nuclear factor 3-beta (Homo sapiens) (UniProt Q9Y261); experiment: ATG_FoxA2_CIS: Attagene CIS-FACTORIAL HepG2 Assay for human Forkhead box A2 (FOXA2) (AID 2282942); details: HepG2 cis-reporter transcription factor activity, 24 h; actives raise or lower the signal
# Outline: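 Transient MRTU transfection of HepG2 liver cells; 24 h treatment; total RNA → oligo(dT) RT → PCR → FAM primer extension → HpaI cut → CE. Bidirectional fit vs DMSO.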
# [9] = ATG_FoxO_CIS: Attagene CIS-FACTORIAL HepG2 Assay for human Forkhead box O (FoxO) (AID 2282943); details: HepG2 Attagene cis-reporter, FoxO element, mRNA; actives raise or lower the signal
# Outline: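 Transfected HepG2 reporter cells exposed to test chemical for 24 h; reporter RNA measured by reverse transcription, PCR and fluorescent capillary electrophoresis; curves fitted for increases and decreases against DMSO.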
# [10] = ATG_GATA_CIS: Attagene CIS-FACTORIAL HepG2 Assay for human GATA Binding Protein (AID 2282944); details: HepG2 GATA cis-element reporter, Attagene multiplex mRNA; actives raise or lower the signal
# Outline: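 Reporter transcripts from a GATA cis-regulated unit, among multiplexed reporters in transfected HepG2 cells, were measured by RT-PCR with capillary electrophoresis after 24 h dosing. Induction or loss scored relative to DMSO.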
# [11] = ATG_GLI_CIS: Attagene CIS-FACTORIAL HepG2 Assay for human Zinc Finger Protein GLI1 (AID 2282945); details: HepG2, Attagene cis-factorial reporter mRNA, GLI element; actives raise or lower the signal
# Outline: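 Transiently transfected HepG2 cells report endogenous transcription factor activity via cis-element-driven reporter units. After 24 h compound exposure, reporter mRNA was measured by RT-PCR with capillary electrophoresis; bidirectional fitting against DMSO baseline.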
# [12] = target: Bile acid receptor (Homo sapiens) (UniProt Q96RI1); experiment: ATG_IR1_CIS: Attagene CIS-FACTORIAL HepG2 Assay for human Nuclear Receptor Subfamily 1 Group H Member 4 (NR1H4), IR1 submotif (AID 2282946); details: IR1 reporter transcription, actives raise or lower the signal
# Outline: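 HepG2 cells transiently transfected with multiple cis-promoter-driven reporter units to measure endogenous transcription factor activity; 24 h exposure. Reporter mRNA read by RT-PCR, FAM labelling, HpaI digestion and capillary electrophoresis. Bidirectional fit versus DMSO.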
# [13] = ATG_ISRE_CIS: Attagene CIS-FACTORIAL HepG2 Assay for human Interferon Regulatory Factor 1 (IRF1) binding to an Interferon-Stimulated Response Element (ISRE) (AID 2282948); details: HepG2 ISRE cis-reporter (Attagene), mRNA transcription readout; actives raise or lower the signal
# Outline: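 HepG2 cells transiently transfected with multiplexed cis-promoter reporter units; after 24 h compound exposure, reporter mRNA quantified by RT-PCR, FAM labelling, HpaI digestion and capillary electrophoresis. Bidirectional fit versus DMSO baseline.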
# [14] = ATG_M_32_CIS: Attagene CIS-FACTORIAL HepG2 Assay for M32 Transcription Factor (Internal Marker) (AID 2282949); details: HepG2 Attagene cis-factorial M32 reporter, mRNA; actives raise or lower the signal;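 also: background control marker of the multiplexed CIS panel rather than a real target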
# Outline: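 Internal background marker read-out: RT-PCR/capillary electrophoresis fluorescence of reporter transcripts from transiently transfected HepG2 cells after 24 h chemical exposure. Activity fitted bidirectionally relative to DMSO negative control.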
# [15] = ATG_M_06_CIS: Attagene CIS-FACTORIAL HepG2 Assay for M06 Transcription Factor (Internal Marker) (AID 2282950); details: HepG2 Attagene CIS-FACTORIAL M06 internal marker reporter; actives raise or lower the signal
# Outline: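 Serves as a background control readout. Transfected HepG2 exposed to compounds for 24 h, then reporter transcripts quantified by fluorescent RT-PCR and capillary electrophoresis. Both directions fitted against DMSO baseline.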
# [16] = target: Hypoxia-inducible factor 1-alpha (Homo sapiens) (UniProt Q16665); experiment: ATG_HIF1a_CIS: Attagene CIS-FACTORIAL HepG2 Assay for human Hypoxia Inducible Factor 1 (HIF1A) (AID 2282951); details: HepG2 Attagene cis-factorial HIF1a reporter transcription; actives raise or lower the signal
# Outline: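 Transient MRTU transfection of human HepG2 liver cells, 24 h compound treatment, then total RNA isolation, oligo(dT) reverse transcription, PCR amplification, fluorescent labelling and capillary electrophoresis of reporter fragments. Gain or loss relative to DMSO.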
# [17] = target: Heat shock factor protein 1 (Homo sapiens) (UniProt Q00613); experiment: ATG_HSE_CIS: Attagene CIS-FACTORIAL HepG2 Assay for human Heat Shock Transcription Factor 1 (HSE) (AID 2282953); details: HepG2 HSE cis-reporter, Attagene RNA transcription; actives raise or lower the signal
# Outline: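 Endogenous transcription factor activity in transiently transfected HepG2, read as reporter mRNA by RT-PCR with fluorescent capillary electrophoresis after 24 h. Gain or loss of signal fitted versus DMSO baseline.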
# [18] = ATG_MRE_CIS: Attagene CIS-FACTORIAL HepG2 Assay for human Metal Responsive Element (MRE) (AID 2282954); details: HepG2 MRE cis-reporter transcription, Attagene multiplex; actives raise or lower the signal
# Outline: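 Fluorescent reporter fragments separated by capillary electrophoresis give mRNA induction for the MRE unit after 24 h treatment of transfected HepG2 cells. Endogenous transcription-factor activity is read; DMSO serves as negative control and baseline.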
# [19] = target: Hepatocyte nuclear factor 6 (Homo sapiens) (UniProt Q9UBC0); experiment: ATG_HNF6_CIS: Attagene CIS-FACTORIAL HepG2 Assay for human Hepatocyte Nuclear Factor 6 (HNF6) (AID 2282952); details: HepG2 Attagene cis-factorial HNF6 reporter transcription; actives raise or lower the signal
# Outline: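 HepG2 cells transiently transfected with cis-element-driven multiple reporter transcription units, dosed 24 h; reporter mRNA quantified by RT-PCR, FAM primer extension, HpaI digestion and capillary electrophoresis; bidirectional fit versus DMSO baseline.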
# [20] = ATG_GRE_CIS: Attagene CIS-FACTORIAL HepG2 Assay for human Glucocorticoid Response Elements (GRE) (AID 2282947); details: HepG2 GRE cis-reporter, Attagene multiplex mRNA; actives raise or lower the signal
# Outline: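 Endogenous transcription factor activity is read through cis-element reporter constructs transiently transfected into HepG2 cells. After 24 h treatment, labelled RT-PCR products are resolved by capillary electrophoresis; DMSO sets baseline for bidirectional curve fitting.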
# Hepatocyte nuclear factor 3-beta (Homo sapiens), sequence (Q9Y261 whole entry, looked up): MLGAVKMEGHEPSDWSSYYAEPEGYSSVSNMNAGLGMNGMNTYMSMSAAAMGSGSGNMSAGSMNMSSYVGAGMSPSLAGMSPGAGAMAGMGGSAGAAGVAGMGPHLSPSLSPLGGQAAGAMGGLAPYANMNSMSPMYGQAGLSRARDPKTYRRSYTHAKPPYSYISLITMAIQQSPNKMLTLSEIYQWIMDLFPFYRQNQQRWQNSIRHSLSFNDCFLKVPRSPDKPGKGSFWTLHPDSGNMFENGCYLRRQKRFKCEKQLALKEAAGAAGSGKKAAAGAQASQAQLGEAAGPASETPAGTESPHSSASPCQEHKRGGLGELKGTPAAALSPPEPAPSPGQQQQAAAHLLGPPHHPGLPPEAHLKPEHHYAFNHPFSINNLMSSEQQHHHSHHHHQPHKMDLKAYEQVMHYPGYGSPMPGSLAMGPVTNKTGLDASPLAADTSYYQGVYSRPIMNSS
# Transcription factor E2F1 (Homo sapiens), sequence (Q01094 whole entry, looked up): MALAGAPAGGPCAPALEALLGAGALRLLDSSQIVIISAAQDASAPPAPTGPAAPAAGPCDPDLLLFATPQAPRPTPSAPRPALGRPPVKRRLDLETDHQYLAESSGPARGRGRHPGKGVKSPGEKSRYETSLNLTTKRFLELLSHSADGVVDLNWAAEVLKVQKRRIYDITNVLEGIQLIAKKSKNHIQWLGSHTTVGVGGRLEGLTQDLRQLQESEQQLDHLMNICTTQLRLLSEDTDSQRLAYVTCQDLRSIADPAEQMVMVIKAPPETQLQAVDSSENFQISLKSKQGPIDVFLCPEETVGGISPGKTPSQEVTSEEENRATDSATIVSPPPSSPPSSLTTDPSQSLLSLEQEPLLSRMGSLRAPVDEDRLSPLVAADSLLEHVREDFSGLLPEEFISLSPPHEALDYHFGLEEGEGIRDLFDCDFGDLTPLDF
# Heat shock factor protein 1 (Homo sapiens), sequence (Q00613 whole entry, looked up): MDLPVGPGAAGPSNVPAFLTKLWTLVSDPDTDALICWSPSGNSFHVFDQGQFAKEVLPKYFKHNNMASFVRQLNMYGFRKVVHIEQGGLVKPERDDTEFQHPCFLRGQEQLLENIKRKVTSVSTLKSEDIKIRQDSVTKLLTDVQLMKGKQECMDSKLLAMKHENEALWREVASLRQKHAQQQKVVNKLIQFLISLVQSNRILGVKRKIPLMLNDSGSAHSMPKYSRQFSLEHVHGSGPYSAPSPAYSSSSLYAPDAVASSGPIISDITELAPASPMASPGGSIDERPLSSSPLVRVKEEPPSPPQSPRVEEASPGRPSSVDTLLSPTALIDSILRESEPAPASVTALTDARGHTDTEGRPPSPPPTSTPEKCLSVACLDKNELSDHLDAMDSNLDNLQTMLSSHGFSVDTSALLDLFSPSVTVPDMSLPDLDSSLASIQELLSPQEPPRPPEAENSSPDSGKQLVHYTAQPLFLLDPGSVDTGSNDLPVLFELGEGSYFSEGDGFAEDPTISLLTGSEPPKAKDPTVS
# Hepatocyte nuclear factor 6 (Homo sapiens), sequence (Q9UBC0 whole entry, looked up): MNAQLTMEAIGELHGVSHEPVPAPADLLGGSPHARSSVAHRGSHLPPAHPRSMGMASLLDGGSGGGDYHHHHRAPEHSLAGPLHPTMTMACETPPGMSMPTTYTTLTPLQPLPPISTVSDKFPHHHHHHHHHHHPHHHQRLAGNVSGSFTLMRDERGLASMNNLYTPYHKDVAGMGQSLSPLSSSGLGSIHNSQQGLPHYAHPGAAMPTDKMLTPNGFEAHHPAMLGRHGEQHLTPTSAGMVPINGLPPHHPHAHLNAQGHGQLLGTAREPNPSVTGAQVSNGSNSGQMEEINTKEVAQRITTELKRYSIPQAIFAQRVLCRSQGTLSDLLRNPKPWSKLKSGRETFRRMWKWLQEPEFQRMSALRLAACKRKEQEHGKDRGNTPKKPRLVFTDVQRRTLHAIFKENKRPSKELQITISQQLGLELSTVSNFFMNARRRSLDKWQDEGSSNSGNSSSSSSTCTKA
# Bile acid receptor (Homo sapiens), sequence (Q96RI1 whole entry, looked up): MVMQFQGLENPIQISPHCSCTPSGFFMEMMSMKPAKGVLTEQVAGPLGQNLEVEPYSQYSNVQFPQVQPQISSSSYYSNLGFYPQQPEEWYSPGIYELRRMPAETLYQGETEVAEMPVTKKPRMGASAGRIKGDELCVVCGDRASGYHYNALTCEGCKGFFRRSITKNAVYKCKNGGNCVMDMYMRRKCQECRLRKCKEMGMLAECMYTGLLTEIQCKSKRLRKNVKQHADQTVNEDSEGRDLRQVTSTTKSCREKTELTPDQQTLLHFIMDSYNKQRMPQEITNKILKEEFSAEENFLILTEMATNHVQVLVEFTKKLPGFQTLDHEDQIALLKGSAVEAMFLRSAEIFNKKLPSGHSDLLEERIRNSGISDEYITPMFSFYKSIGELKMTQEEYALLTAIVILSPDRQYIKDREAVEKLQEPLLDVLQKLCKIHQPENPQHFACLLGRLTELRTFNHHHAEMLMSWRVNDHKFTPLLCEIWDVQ
# Hypoxia-inducible factor 1-alpha (Homo sapiens), sequence (Q16665 whole entry, looked up, the tested form may be a part): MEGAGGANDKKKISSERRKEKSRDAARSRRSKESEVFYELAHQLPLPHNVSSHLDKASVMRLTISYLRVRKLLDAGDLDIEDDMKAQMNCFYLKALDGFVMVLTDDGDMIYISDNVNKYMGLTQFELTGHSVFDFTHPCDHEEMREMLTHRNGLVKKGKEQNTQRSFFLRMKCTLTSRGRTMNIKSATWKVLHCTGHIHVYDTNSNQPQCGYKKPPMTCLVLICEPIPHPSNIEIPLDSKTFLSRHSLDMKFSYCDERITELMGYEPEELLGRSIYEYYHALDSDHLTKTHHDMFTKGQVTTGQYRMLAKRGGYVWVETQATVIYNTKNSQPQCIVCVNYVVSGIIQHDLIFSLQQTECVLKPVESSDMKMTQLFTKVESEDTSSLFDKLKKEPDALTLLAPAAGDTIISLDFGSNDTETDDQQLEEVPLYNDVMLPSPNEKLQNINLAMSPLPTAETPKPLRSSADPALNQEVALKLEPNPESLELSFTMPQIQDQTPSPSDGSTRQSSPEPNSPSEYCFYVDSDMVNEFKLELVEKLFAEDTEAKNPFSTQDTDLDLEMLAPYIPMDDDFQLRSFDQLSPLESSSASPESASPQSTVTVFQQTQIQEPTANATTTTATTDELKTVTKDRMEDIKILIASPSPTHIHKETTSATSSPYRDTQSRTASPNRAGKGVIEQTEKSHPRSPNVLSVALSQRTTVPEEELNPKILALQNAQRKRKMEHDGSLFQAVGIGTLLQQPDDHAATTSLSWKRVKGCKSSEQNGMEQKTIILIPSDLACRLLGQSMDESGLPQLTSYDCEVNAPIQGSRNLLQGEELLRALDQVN
smiles,measurement,setting,value
CC(C)c1ccc2ncccc2c1,outcome,[1],inactive
same,outcome,[2],inactive
same,outcome,[3],inactive
same,outcome,[4],inactive
same,outcome,[5],inactive
same,outcome,[6],inactive
same,outcome,[7],inactive
same,outcome,[8],inactive
same,outcome,[9],inactive
same,outcome,[10],inactive
same,outcome,[11],inactive
same,outcome,[12],inactive
same,outcome,[13],inactive
same,outcome,[14],inactive
same,outcome,[15],inactive
same,outcome,[16],inactive
same,outcome,[17],inactive
same,outcome,[18],inactive
Cc1ccccc1CCO,outcome,[1],inactive
same,outcome,[2],inactive
same,outcome,[3],inactive
same,outcome,[4],inactive
same,outcome,[5],inactive
same,outcome,[6],inactive
same,outcome,[7],inactive
same,outcome,[8],inactive
same,outcome,[9],inactive
same,outcome,[10],inactive
same,outcome,[11],inactive
same,outcome,[12],inactive
same,outcome,[13],inactive
same,outcome,[14],inactive
same,outcome,[15],inactive
same,outcome,[16],inactive
same,outcome,[17],inactive
same,outcome,[18],inactive
Cc1ccc(C)c(OCCCC(C)(C)C(=O)O)c1,outcome,[1],inactive
same,outcome,[2],inactive
same,outcome,[3],inactive
same,outcome,[4],inactive
same,outcome,[5],inactive
same,AC50,[6],75.2 µM (active)
same,outcome,[7],inactive
same,outcome,[8],inactive
same,outcome,[9],inactive
same,outcome,[10],inactive
same,outcome,[11],inactive
same,outcome,[12],inactive
same,outcome,[13],inactive
same,outcome,[14],inactive
same,outcome,[15],inactive
same,outcome,[19],inactive
same,outcome,[17],inactive
C=CC(=O)OCCCCCCCC(C)C,outcome,[1],inactive
same,AC50,[2],157 µM (active)
same,outcome,[3],inactive
same,outcome,[4],inactive
same,outcome,[5],inactive
same,AC50,[6],100 µM (active)
same,outcome,[7],inactive
same,outcome,[8],inactive
same,outcome,[9],inactive
same,outcome,[10],inactive
same,outcome,[11],inactive
same,AC50,[12],91.4 µM (active)
same,outcome,[13],inactive
same,outcome,[14],inactive
same,outcome,[15],inactive
same,AC50,[16],71.8 µM (active)
same,outcome,[19],inactive
same,outcome,[17],inactive
CCCCOCC(C)O (stereo not given),outcome,[1],inactive
same,outcome,[2],inactive
same,outcome,[3],inactive
same,outcome,[4],inactive
same,outcome,[5],inactive
same,outcome,[6],inactive
same,outcome,[7],inactive
same,outcome,[8],inactive
same,outcome,[9],inactive
same,outcome,[10],inactive
same,outcome,[11],inactive
same,outcome,[20],inactive
same,outcome,[13],inactive
same,outcome,[14],inactive
same,outcome,[15],inactive
same,outcome,[16],inactive
same,outcome,[19],inactive
same,outcome,[17],inactive
same,outcome,[18],inactive
Nc1ccnc(=O)[nH]1,outcome,[1],inactive
same,outcome,[2],inactive
same,outcome,[3],inactive
same,outcome,[4],inactive
same,outcome,[5],inactive
same,outcome,[6],inactive
same,outcome,[7],inactive
same,outcome,[8],inactive
same,outcome,[9],inactive
same,outcome,[10],inactive
same,outcome,[11],inactive
same,outcome,[20],inactive
same,outcome,[13],inactive
same,outcome,[14],inactive
same,outcome,[15],inactive
same,outcome,[16],inactive
same,outcome,[19],inactive
CCCCOC(=O)CCC(C)=O,outcome,[1],inactive
same,outcome,[2],inactive
same,outcome,[3],inactive
same,outcome,[4],inactive
same,outcome,[5],inactive
same,outcome,[6],inactive
same,outcome,[7],inactive
same,outcome,[8],inactive
same,outcome,[9],inactive
same,outcome,[10],inactive
same,outcome,[11],inactive
same,outcome,[20],inactive
same,outcome,[13],inactive
same,outcome,[14],inactive
same,outcome,[15],inactive
same,outcome,[16],inactive
same,outcome,[19],inactive
same,outcome,[17],inactive
same,outcome,[18],inactive
CCOC(=O)CC(=O)c1ccccc1,outcome,[1],inactive
same,outcome,[2],inactive
same,outcome,[3],inactive
same,outcome,[4],inactive
same,outcome,[5],inactive
same,outcome,[6],inactive
same,outcome,[7],inactive
same,outcome,[8],inactive
same,outcome,[9],inactive
same,outcome,[10],inactive
same,outcome,[11],inactive
same,outcome,[20],inactive
same,outcome,[13],inactive
same,outcome,[14],inactive
same,outcome,[15],inactive
same,outcome,[16],inactive
same,outcome,[19],inactive
same,outcome,[17],inactive
same,outcome,[18],inactive

# Reference: PubChem BioAssay (EPA / NIEHS)
